TEAD-YAP block – TEAD-YAP interaction inhibition; HEK-TIYL cells, TEAD-Gal4/YAP UAS-luciferase luminescence; inhibition, % at 9.12 µM; actives 1.4% (n = 640,000); AID 1259422; in the data active = inhibition above about 32%
FBW7 act – activators of human E3 ligase FBW7 | AID 1259310 | actives 0.13% (n = 650,000) | Q969H0 | normalized activity (activation), % at 26.1 µM | AlphaScreen FBW7–phospho-cyclin E peptide binding, activator screen; in the data active = normalized activity above about 1.9%;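 also: purified mutant Fbw7 with reduced substrate affinity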
MITF inh – inhibitors of human MITF; actives 0.91% (n = 650,000); AlphaScreen MITF homodimerization, bead proximity signal; AID 1259374; inhibition, % at 2.6 µM; O75030; in the data active = inhibition above about 50%
GPR151 activ – human GPR151 activation; Q8TDV0; activation, % at 11.2 µM; PathHunter beta-arrestin GPR151 cells, luminescence; actives 1% (n = 650,000); AID 1508602; in the data active = activation above about 4.9%
Target sequence (Q8TDV0 whole entry, looked up): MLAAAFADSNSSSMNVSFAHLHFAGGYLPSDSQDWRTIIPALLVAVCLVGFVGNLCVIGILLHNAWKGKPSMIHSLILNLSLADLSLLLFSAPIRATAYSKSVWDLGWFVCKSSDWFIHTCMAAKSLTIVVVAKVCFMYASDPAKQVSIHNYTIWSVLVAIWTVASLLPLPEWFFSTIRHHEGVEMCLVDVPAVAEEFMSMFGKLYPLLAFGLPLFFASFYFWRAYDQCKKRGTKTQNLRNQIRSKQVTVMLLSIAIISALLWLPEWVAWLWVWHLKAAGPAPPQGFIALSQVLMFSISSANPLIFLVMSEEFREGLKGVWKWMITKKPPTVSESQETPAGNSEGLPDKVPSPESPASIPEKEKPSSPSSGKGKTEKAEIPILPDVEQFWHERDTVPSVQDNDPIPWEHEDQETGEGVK
GPR151 confirm – human GPR151 activation, confirmation screen | AID 1508609 | activation, % at 11.2 µM | 6,700 tested, under 10 active | shares compounds with GPR151 activ | GPR151 PathHunter beta-arrestin cells, luminescence, 90 min; % of EA-reagent control over plate median;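 active = mean percent activation across replicates above the confirmation screen cutoff of 4.91%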
GPR119 counter – GPR119 activation, counter-screen for GPR151 activators; shares compounds with GPR151 activ; GPR119 PathHunter beta-arrestin cells, luminescence, 90 min; 0 = compound-well median, 100 = enzyme-acceptor control; activation, % at 11.2 µM; actives 0.3% (n = 6,700); AID 1508611;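 active = mean percent activation in the counterscreen above 29.09%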;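 also: counterscreen on off-target GPR119 to flag nonselective hits from the GPR151 activator screen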
Of the large screens only hits and unclear results are named; the others gave an inactive call (follow-up assays come after a bar, where shown). A selection: hits, their analogues and other compounds. The true share with any hit is near 3.4%.

Cc1ccc2c(Cn3cc(C(F)(F)F)cc(Cl)c3=O)cc(=O)oc2c1	GPR151 activ 7.6 | GPR151 confirm inactive | GPR119 counter inactive
O=c1[nH]c(-c2ccccc2O)nc2sc3c(c12)CCCC3	none
CCOC(=O)c1ccc(NC(=O)NNC(=O)c2ccc(-n3cccc3)cc2)cc1	none
COC(c1ccc2c(c1)CN(C(=O)c1nc3ncccn3n1)CCO2)C1CCCCC1 (stereo not given)	GPR151 activ 9.5 | GPR151 confirm inactive | GPR119 counter inactive
CCOC(=O)c1ccc(N2C(=O)CC(Cc3ccc(Cl)cc3)C2=O)cc1 (stereo not given)	GPR151 activ 9.6 | GPR151 confirm inactive | GPR119 counter inactive
NNC(=O)C1SCCN1c1ccccc1 (stereo not given)	none
CCOc1ccc(NC(=O)CN2CCN(CC(=O)OC(C)C)CC2)cc1	none
O=C(c1ccc(OCc2nc(C3CC3)cs2)cc1)N1CCc2ccccc21	none
CC1CN(c2cc(N3CCOCC3)c(F)cc2[N+](=O)[O-])CCN1C(=O)c1cccs1 (stereo not given)	GPR151 activ 7.6 | GPR151 confirm inactive | GPR119 counter inactive
CC(C)OC(=O)C1C2C=CC3(CN(Cc4ccccc4)C(=O)C13)O2 (stereo not given)	GPR151 activ 5.5 | GPR151 confirm inactive | GPR119 counter inactive
CC(=O)NS(=O)(=O)c1ccc(-c2ccc(/C=C3/C(=O)N(CCO)C(=O)C(C#N)=C3C)o2)cc1	none
Cc1ccc(C2=N/C(=C/c3ccc([N+](=O)[O-])cc3)C(=O)O2)cc1	GPR151 activ 7.9 | GPR151 confirm inactive | GPR119 counter inactive
O=S(=O)(NCC(c1ccco1)N1CCc2ccccc21)c1ccc(F)cc1 (stereo not given)	GPR151 activ 9.1 | GPR151 confirm inactive | GPR119 counter inactive
COc1cc2nc(Nc3nccc4ccccc34)nc(NCCCN3CCCC3=O)c2cc1OC	GPR151 activ 5.6 | GPR151 confirm inactive | GPR119 counter inactive
COC(=O)CN1C(=O)S/C(=C\c2cc(Br)c(OC)c(OC)c2)C1=O	GPR151 activ 13.9 | GPR151 confirm inactive | GPR119 counter inactive
O=C(CCC(=O)OCC(=O)c1ccc(Cl)c(Cl)c1)Nc1cccc([N+](=O)[O-])c1	none
C=CCn1c(SCC(N)=O)nnc1-c1ccc(Br)cc1	GPR151 activ 6.2 | GPR151 confirm inactive | GPR119 counter inactive
COc1ccccc1-c1nnc(NC(=O)CSc2nnc(NC(=O)c3cccc(C(F)(F)F)c3)s2)s1	none
O=C(CN1CCCC1)Nc1ccc(N2CCCCC2)cc1	none
CCOC(CNc1nc(OC)cc(OC)n1)(OCC)c1ccccn1	GPR151 activ 5.0 | GPR151 confirm inactive | GPR119 counter inactive
COc1ccc(-n2nc(C(=O)N(C)c3cc(Cl)ccc3C)c3ccccc3c2=O)cc1	none
CCCC(=O)N(c1ccc2oc(C)c(C(=O)OC)c2c1)S(=O)(=O)c1ccc2ccccc2c1	GPR151 activ 5.2 | GPR151 confirm inactive | GPR119 counter inactive
Cc1ccc(Cl)cc1NC(=O)CC(O)(C(F)(F)F)C(F)(F)F	GPR151 activ 5.2 | GPR151 confirm inactive | GPR119 counter inactive
O=C(c1cccc(F)c1)N1CCN(Cc2cccc(Br)c2)CC1	none
COc1ccc(-c2cc(C(F)(F)F)n3nc(C(=O)NCCc4ccccc4)cc3n2)cc1	GPR151 activ 13 | GPR151 confirm inactive | GPR119 counter inactive
COc1ccc(Br)cc1CN1CCN(Cc2c[nH]c3ccccc23)CC1	none
COCc1nnc(NC(=O)C2CCCCC2)s1	GPR151 activ 6.4 | GPR151 confirm inactive | GPR119 counter inactive
O=S(=O)(NCc1ccncc1)c1ccc(S(=O)(=O)NC2CC2)cc1	none
CC1CCN(c2cc(N3CCC(C)CC3)c([N+](=O)[O-])cc2/C=c2/sc3nc4ccccc4n3c2=O)CC1	none
Cc1cccn2c(CN3CCCCC3CCn3cccn3)c(C(=O)N3CCOCC3)nc12 (stereo not given)	GPR151 activ 7.8 | GPR151 confirm inactive | GPR119 counter inactive
CCc1c(C)sc(NC(=O)/C=C/c2ccc(Br)cc2)c1C(N)=O	none
Cc1cnn(C)c1C(=O)Nc1c2c(nn1-c1nc3ccccc3s1)CCC2	GPR151 activ 19.8 | GPR151 confirm inactive | GPR119 counter inactive
Cc1cccc(N2CCN(c3ccc(C(N)=O)cc3[N+](=O)[O-])CC2C)c1 (stereo not given)	none
CC(C)(C)c1ccc(-c2nnc(SCC(=O)N3CCCCC3)o2)cc1	none
Cc1nc2sccn2c1C(=S)NC(=O)C12CC3CC(CC(C3)C1)C2	none
O=C(CCn1c(=S)[nH]c2cc3c(cc2c1=O)OCO3)NCC1CCCO1 (stereo not given)	none
CC1(Nc2ccc(Cl)cc2)CC(=O)N(c2ccccc2)O1 (stereo not given)	none
CC(Cc1ccccc1)N=C1SCC(=O)N1Cc1ccccc1 (stereo not given)	GPR151 activ 7.6 | GPR151 confirm inactive | GPR119 counter inactive
COc1ccccc1CNc1ncnc2sc(C)c(C)c12	none
O=C1c2ccccc2C(=O)N1c1ccc(-c2cc(-c3ccc(N4C(=O)c5ccccc5C4=O)cc3)nc(-c3ccccc3)n2)cc1	none
O=S(=O)(Nc1cccc2cccnc12)c1ccc2ccccc2c1	none
c1ccc2sc(Nc3nc4ccccc4s3)nc2c1	none
COc1ccc(OCC(=O)Nc2ccc3oc(=O)ccc3c2)cc1	GPR151 activ 5.8 | GPR151 confirm inactive | GPR119 counter inactive
Cc1cccnc1NS(=O)(=O)c1ccc(CN2C(=O)c3cccnc3C2=O)cc1	GPR151 activ 6.0 | GPR151 confirm inactive | GPR119 counter inactive
CCOc1ccccc1NC(=O)CN1CCN(c2nccn2-c2ccc(C)cc2)CC1	GPR151 activ 8.0 | GPR151 confirm inactive | GPR119 counter inactive
O=C(O)c1cccc(OCc2ccccc2)c1	none
CC(=O)Nc1ccc(C2NN=C(c3ccccc3)S2)cc1 (stereo not given)	none
COc1ccc(Cl)cc1NC(=O)CSc1nccn1-c1ccccc1C	GPR151 activ 5.2 | GPR151 confirm inactive | GPR119 counter inactive
COc1ccccc1N(CCC#N)C(=O)CCl	none
COc1cc(CN2CCN(C3CCCC3)C(CCO)C2)cc2c1OCO2 (stereo not given)	none
CCn1cc(CN2CCCC(CNC(=O)c3ccc(-c4ccccc4)cc3)C2)cn1 (stereo not given)	GPR151 activ 6.0 | GPR151 confirm inactive | GPR119 counter inactive
CCn1c(SCC(=O)c2ccccc2)nc2c(c1=O)SC(C)C2 (stereo not given)	GPR151 activ 5.3 | GPR151 confirm inactive | GPR119 counter inactive
Cc1ccc(S(=O)(=O)N(CC(O)CN2CCCC2)c2cccc(C)c2)cc1 (stereo not given)	none
c1cncc(-c2nc3c4ccccc4nc(NCCc4c[nH]c5ccccc45)n3n2)c1	none
COC(=O)C1=C(C)NC(=S)NC1c1ccccc1OC (stereo not given)	GPR151 activ 5.6 | GPR151 confirm inactive | GPR119 counter inactive
COc1ccc(S(=O)(=O)N2CCN(c3cccc(Cl)c3Cl)CC2)cc1OC	GPR151 activ 8.3 | GPR151 confirm inactive | GPR119 counter inactive
Nc1ncc(Cc2cccc([N+](=O)[O-])c2)s1	GPR151 activ 5.4 | GPR151 confirm inactive | GPR119 counter inactive
O=C(Nc1ncccn1)c1cccc(C(F)(F)F)c1	none
Cc1nc(NCC2CC2)sc1-c1ccn(-c2cccc(F)c2)n1	GPR151 activ 5.8 | GPR151 confirm inactive | GPR119 counter inactive

Screening data from PubChem.
